Several values for one entry are separate records, joined by “and”; a condition that tells them apart may be missing. Equal values may be shown once. More than one record can exist for a structure, and the calls need not agree. Activity calls are given as the source filed them. How the source made its calls: active means hit-call score of the fitted dose curve at least 0.9, where 1 is the maximum; inactive means score below 0.9.

Our source for the outcome and AC50 values is PubChem BioAssay (EPA / NIEHS).

Read-out in the assay: Plasminogen activator inhibitor-1 (PAI1), SERPINE1 (gene 5054)
Briefly: BSK_BE3C_PAI1: BioMAP Diversity Plus: BE3C Assay for Plasminogen activator inhibitor-1 (PAI1) Biomarker Activity (AID 2283037). Particulars: primary human bronchial epithelial cells; actives raise or lower the signal. As for the experimental part:
BSK_BE3C is a cell-based, multiplexed-readout assay that uses bronchial epithelial cell, a human lung primary cell, with measurements taken at 24 hours after chemical dosing in a 96-well plate.BSK_BE3C_PAI1 is an assay component measured in the BSK_BE3C assay. It measures PAI-1 antibody related to regulation of gene expression using ELISA technology.Data from the assay component BSK_BE3C_PAI1 was analyzed into 1 assay endpoint. This assay endpoint, BSK_BE3C_PAI1, was analyzed with bidirectional fitting relative to DMSO as the negative control and baseline of activity. Using a type of binding reporter, gain or loss-of-signal activity can be used to understand changes in the signaling as they relate to the gene SERPINE1. Furthermore, this assay endpoint can be referred to as a primary readout, because this assay has produced multiple assay endpoints where this one serves a signaling function. To generalize the intended target to other relatable targets, this assay endpoint is annotated to the cytokine intended target family, where the subfamily is plasmogen activator inhibitor.
The levels of cell surface (or secreted, indicated by the prefix "s") biomarker endpoints were measured by ELISA. Overt cytotoxicity to cells in confluent adherent cultures (all systems other than the BT system) was assessed by measuring total protein levels using sulforhodamine B (SRB) staining in parallel cultures at the time of biomarker measurements, indicated as SRB endpoints. For proliferation assays for adherent cell types, individual cell types are cultured at sub-confluence and relative cell numbers quantified by SRB staining at time points optimized for each system (48 h: 3C and CASM3C systems; 72 h: BT and HDF3CGF systems; 96 h: SAg system). SRB was performed by staining cells with 0.1% SRB after fixation with 10% TCA and reading wells at 560 nm.Viability and proliferation of PBMC (T cells) was quantified by Alamar Blue reduction for the SAg and BT systems. For PBMC viability (referred to as PBMC Cytotoxicity within the assay endpoint names), cells were plated (75,000/well in a 96-well plate) and then chemical samples added for 1 h before addition of activators, SEB and TSST-1 (20 ng/mL final concentration each). Cells were incubated for 90 h. Then, Alamar Blue (20 uL/well) (Invitrogen, Cat DAL1100) was added for 6 h, and the plates were read with a fluorescence microplate reader at 546/580 nm (excitation/emission). For PBMC proliferation, cells were plated and activated as above but incubated for only 16 h prior to addition of Alamar Blue. Plates were read after 6 h.
For the molecule `O=C(O)C(F)(F)C(F)(F)C(F)(F)C(=O)O`, the outcome was inactive.

For `CCN(CCO)S(=O)(=O)C(F)(F)C(F)(F)C(F)(F)C(F)(F)C(F)(F)C(F)(F)C(F)(F)C(F)(F)F`, the AC50 is 30 µM (active) and 15.4 µM (active). Take `NCC(F)(F)C(F)(F)C(F)(F)C(F)(F)C(F)(F)C(F)(F)C(F)(F)C(F)(F)F`: the outcome was inactive. The same measure, in the same setting: with `CCOC(C=C(C)CCC=C(C)C)OCC` the entry was “inactive”; with `O=C=Nc1cccc2c(N=C=O)cccc12`, “inactive”. The same measure, in the same setting: the entry for `O=C=NCc1cccc(CN=C=O)c1` is “inactive”; for `O=C(Cl)C(F)(F)C(F)(F)C(F)(F)C(F)(F)C(F)(F)C(F)(F)F` it is “inactive”.

Consider `Cc1cc(O)c(C(C)(C)C)cc1C(C)(C)C`, for which the AC50 was 5.28 µM (active). As for `O=C(O)CCC(F)(F)C(F)(F)C(F)(F)C(F)(F)C(F)(F)C(F)(F)C(F)(F)F`, the outcome was inactive.

Regarding `OCC(F)(F)C(F)(F)C(F)(F)CO`, the outcome was inactive.

On to `Cc1cnccn1`, for which the outcome was inactive. For `NC(=O)C(F)(F)C(F)(F)C(F)(F)C(F)F`, the outcome was inactive.

As to `Brc1nc2ccccc2s1`, the outcome was inactive. Still for that read-out and setting: with `O=S(=O)(OCC(F)(F)F)C(F)(F)C(F)(F)C(F)(F)C(F)(F)F` the entry was “inactive”; with `O=S(=O)(O)CCC(F)(F)C(F)(F)C(F)(F)C(F)(F)F`, “inactive”; with `O=C(Cl)C(F)(F)C(F)(F)C(F)(F)C(F)(F)C(F)(F)C(F)(F)C(F)(F)F`, “inactive”. Same read-out and setting: the entry for `O=C(O)C(F)(F)OC(F)(F)C(F)(F)OC(F)(F)C(F)(F)OC(F)(F)F` is “inactive”. Turning to `CCN=C1C=CC(=C(c2ccc(N(CC)CC)cc2)c2ccc(N(CC)CC)cc2)c2ccccc21`, the AC50 is 716 nM (active) and 210 nM (active). On the same count and under the same terms, with `OCC(F)(F)C(F)(F)C(F)(F)C(F)(F)C(F)(F)C(F)(F)C(F)(F)C(F)(F)CO` the figure was 37.4 µM (active) and 30 µM (active).

Regarding `NCC(F)(F)C(F)(F)C(F)(F)C(F)(F)C(F)(F)C(F)(F)F`, the result was inactive. The same measure, in the same setting: the entry for `NC(=O)C(F)(F)C(F)(F)C(F)(F)C(F)(F)C(N)=O` is “inactive”; for `OCC(O)CC(F)(F)C(F)(F)C(F)(F)C(F)(F)F` (stereo not given) it is “inactive”.

With `Cc1cc(C)c(O)c(C(C)(C)C)c1`, the AC50 was 27.9 µM (active).

With `NC(=O)C(F)(F)C(F)(F)C(F)(F)F`, the outcome was inactive. Same read-out and setting: with `CO[Si](C)(CCC(F)(F)C(F)(F)C(F)(F)C(F)(F)C(F)(F)C(F)(F)F)OC` the entry was “inactive”.

Turning to `O=C(O)C(F)(F)C(F)(F)C(F)(F)OC(F)(F)F`, the result was inactive. The same measure, in the same setting: with `O=C(c1ccccc1)c1ccc(O)cc1O` the entry was “inactive”; with `C=CC(=O)OCC(F)(F)C(F)(F)C(F)(F)COC(=O)C=C`, “inactive”. On the same count and under the same terms, with `CC(C)(C)c1cc(CCC(=O)NCCCCCCNC(=O)CCc2cc(C(C)(C)C)c(O)c(C(C)(C)C)c2)cc(C(C)(C)C)c1O` the entry was “inactive”; with `OC(O)C(F)(F)C(F)(F)F`, “inactive”; with `FC(F)(F)C(F)(F)C(F)(F)C(F)(F)C(F)(F)C(F)(F)C(F)(F)CCI`, “inactive”. On the same count and under the same terms, the entry for `NC(=O)C(F)(F)C(F)(F)C(F)(F)C(F)(F)C(F)(F)C(F)(F)C(F)(F)F` is “inactive”; for `FC(F)(F)C(F)(F)C(F)(F)CC1CO1` (stereo not given) it is “inactive”.

For the molecule `CCN(CC)c1ccc2c(c1)Oc1cc(N(CC)CC)ccc1C21OC(=O)c2ccccc21`, the outcome was inactive. Turning to `CCN(CC)c1ccc(N=Nc2ccccc2)cc1`, the AC50 is 29.3 µM (active).

With `NS(=O)(=O)C(F)(F)C(F)(F)C(F)(F)C(F)(F)C(F)(F)C(F)(F)F`, the result was inactive and the AC50 is 7.32 µM (active).

Turning to `OCC(O)CC(F)(F)C(F)(F)C(F)(F)C(F)(F)C(F)(F)C(F)(F)C(F)(F)C(F)(F)F` (stereo not given), the outcome was inactive. Regarding `O=C(O)CCC(F)(F)C(F)(F)C(F)(F)F`, the result was inactive. Same read-out and setting: the entry for `O=C(O)C(F)(F)C(F)(F)C(F)(F)C(F)(F)C(F)(F)C(F)(F)C(F)F` is “inactive”.
